Assay results reported in PubChem BioAssay (NCI).
The panel holds about 79,000 compounds, 15% with a hit somewhere; the sample as a whole holds those more often. Calls of active or inactive are those of the source. Rule as the data show it: active = growth inhibition above about 70%; inactive = the rest.

Legend:
[1] = NCI Yeast Anticancer Drug Screen. Data for the wt2 strain (AID 169);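 also: 0% = growth of vehicle-treated yeast cultures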; details: S. cerevisiae wt2 strain growth inhibition, hits give high values
Summary of the method: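 This strain belongs to a panel of yeast strains with defined genetic alterations in DNA damage repair or cell cycle control. Compounds are applied, and growth inhibition is measured against vehicle-treated cultures.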

[2] = NCI Yeast Anticancer Drug Screen. Data for the mlh1 rad18 strain (AID 175); details: S. cerevisiae mlh1 rad18 strain growth inhibition, hits give high values
Summary of the method: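 Read-out is yeast growth inhibition, calculated against vehicle-only controls. The compound was applied to a strain engineered with DNA damage repair alterations.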

[3] = NCI Yeast Anticancer Drug Screen. Data for the rad18 strain (AID 177); details: S. cerevisiae rad18 mutant growth inhibition, hits give high values
Summary of the method: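 Growth of the mutant yeast strain after compound exposure, normalised to vehicle-only cultures.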

[4] = NCI Yeast Anticancer Drug Screen. Data for the rad52 strain (AID 147);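 also: 0% = growth of vehicle-treated control cultures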; details: S. cerevisiae rad52 mutant growth inhibition, hits give high values
Summary of the method: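 Compounds are applied to a genetically defined yeast strain lacking normal DNA damage repair, and inhibition of growth is expressed relative to cultures given vehicle only.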

[5] = NCI Yeast Anticancer Drug Screen. Data for the wt1 strain (AID 149);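 also: 0% = growth of vehicle-treated wt1 cultures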; details: S. cerevisiae wt1 strain (SPY 50644) growth inhibition, hits give high values
Summary of the method: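 Vehicle-normalised growth inhibition; strain wt1; compound exposure.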

[6] = NCI Yeast Anticancer Drug Screen. Data for the rad50EPP+ strain (AID 151);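 also: 0% = growth of vehicle-treated control cultures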; details: S. cerevisiae rad50 mutant strain, hits give high values
Summary of the method: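 Compounds were applied to the rad50EPP+ yeast strain, which bears a defined DNA repair alteration, and growth inhibition was determined relative to vehicle-treated cultures.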

[7] = NCI Yeast Anticancer Drug Screen. Data for the mgt1 strain (AID 153); details: S. cerevisiae mgt1 mutant growth inhibition, hits give high values
Summary of the method: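 Strain: mgt1 yeast, one of a set carrying defined DNA damage repair or cell cycle control alterations. Compound-treated growth compared with vehicle.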

[8] = NCI Yeast Anticancer Drug Screen. Data for the rad50 strain (AID 155);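 also: 0% = growth of vehicle-only cultures of the same strain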; details: S. cerevisiae rad50 strain growth inhibition, hits give high values
Summary of the method: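 A DNA repair-deficient yeast mutant serves as the test organism; compound-induced growth inhibition is calculated against vehicle-treated cells.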

[9] = NCI Yeast Anticancer Drug Screen. Data for the mec2-1 strain (AID 157); details: S. cerevisiae mec2-1 strain, hits give high values
Summary of the method: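 Strain: mec2-1 (DNA repair/cell cycle alteration). Compound exposure, then growth measured; inhibition expressed relative to vehicle.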

[10] = NCI Yeast Anticancer Drug Screen. Data for the rad14 strain (AID 159);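 also: 0% = growth of vehicle-treated control cultures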; details: S. cerevisiae rad14 strain growth inhibition, hits give high values
Summary of the method: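 Vehicle-treated cultures served as the baseline for growth inhibition of a DNA repair-mutant yeast strain exposed to each compound.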

[11] = NCI Yeast Anticancer Drug Screen. Data for the sgs1 mgt1 strain (AID 161);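 also: 0% = growth of cultures given vehicle only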; details: S. cerevisiae sgs1 mgt1 strain, hits give high values
Summary of the method: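 Inhibition of yeast growth, normalised to vehicle-treated controls, is reported for a strain bearing genetic alterations in DNA damage repair.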

[12] = NCI Yeast Anticancer Drug Screen. Data for the CLN2oe strain (AID 163);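 also: 0% = growth of vehicle-only control cultures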; details: S. cerevisiae CLN2oe strain, hits give high values
Summary of the method: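 Growth of a genetically modified yeast strain is measured after compound exposure and compared with cultures given vehicle alone.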

[13] = NCI Yeast Anticancer Drug Screen. Data for the cln2 rad14 strain (AID 165);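 also: 0% = growth equal to vehicle treated cultures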; details: S. cerevisiae cln2 rad14 strain, hits give high values
Summary of the method: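 Compounds are applied to the cln2 rad14 yeast strain, and growth is then compared with that of vehicle-treated cultures to give inhibition.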

[14] = NCI Yeast Anticancer Drug Screen. Data for the bub3 strain (AID 167); details: S. cerevisiae bub3 mutant strain, hits give high values
Summary of the method: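 Inhibition values come from growth of compound-treated mutant yeast normalised to vehicle-treated controls.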

[15] = NCI Yeast Anticancer Drug Screen. Data for the sgs1 strain (AID 173);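 also: 0% = growth of vehicle-only control cultures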; details: S. cerevisiae sgs1 mutant, hits give high values
Summary of the method: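 Growth of a yeast strain bearing a defined genetic alteration is measured after compound treatment. Inhibition is expressed relative to vehicle-only controls.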

[16] = at 5.0 µM (retest, dose inferred, filed as 0.5)
[17] = at 50.0 µM (retest, dose inferred, filed as 5.0)

Measured: growth inhibition

CCCCS/C(=C(/C#N)C(N)=O)c1cc2c([nH]1)CCCC2
inactive: [1]; at 1.2 µM -13% | [1]; at 3.7 µM -17% | [1]; at 11.0 µM -16% | [1]; at 33.0 µM 6% | [2]; [16] 13% | [2]; [17] 46% | [2]; at 50.0 µM -32.3% | [3]; at 1.2 µM 0% | [3]; at 3.7 µM -13% | [3]; at 11.0 µM -24% | [3]; at 33.0 µM -19% | [3]; at 100.0 µM 44%
active: [1]; at 100.0 µM 98%

Cc1oc2ccccc2c(=O)c1Cn1nnc2ccccc21
inactive: [4]; at 1.2 µM -1% | [4]; at 3.7 µM -2% | [4]; at 11.0 µM 0% | [4]; at 33.0 µM 9% | [4]; at 100.0 µM 56% | [5]; at 1.2 µM -2% | [5]; at 3.7 µM -1% | [5]; at 11.0 µM -2% | [5]; at 33.0 µM -6% | [5]; at 100.0 µM 6% | [6]; at 1.2 µM -1% | [6]; at 3.7 µM 3% | [6]; at 11.0 µM 8% | [6]; at 33.0 µM 17% | [6]; at 100.0 µM 35% | [7]; at 1.2 µM 0% | [7]; at 3.7 µM 2% | [7]; at 11.0 µM 0% | [7]; at 33.0 µM 2% | [7]; at 100.0 µM 26% | [8]; at 1.2 µM -3% | [8]; at 3.7 µM -1% | [8]; [16] -20% | [8]; at 11.0 µM -1% | [8]; at 33.0 µM 13% | [8]; [17] 47% | [8]; at 50.0 µM 4.55% | [9]; at 1.2 µM -2% | [9]; at 3.7 µM -3% | [9]; [16] 1% | [9]; at 11.0 µM -2% | [9]; at 33.0 µM 1% | [9]; [17] 5% | [9]; at 50.0 µM 14.6% | [9]; at 100.0 µM 36% | [10]; at 1.2 µM -1% | [10]; at 3.7 µM -1% | [10]; at 11.0 µM 1% | [10]; at 33.0 µM 8% | [10]; at 100.0 µM 36% | [11]; [16] -1% | [11]; [17] 22% | [11]; at 50.0 µM 16.9% | [12]; at 1.2 µM 0% | [12]; at 3.7 µM 0% | [12]; at 11.0 µM -4% | [12]; at 33.0 µM -5% | [12]; at 100.0 µM 19% | [13]; [16] 9% | [13]; [17] 50% | [13]; at 50.0 µM 15.7% | [14]; at 1.2 µM -1% | [14]; at 3.7 µM -2% | [14]; [16] 3% | [14]; at 11.0 µM 0% | [14]; at 33.0 µM 10% | [14]; [17] 41% | [14]; at 50.0 µM 21.9% | [14]; at 100.0 µM 67% | [1]; at 1.2 µM -2% | [1]; at 3.7 µM -2% | [1]; at 11.0 µM -1% | [1]; at 33.0 µM 0% | [1]; at 100.0 µM 32% | [15]; at 1.2 µM 0% | [15]; at 3.7 µM 1% | [15]; at 11.0 µM 2% | [15]; at 33.0 µM 12% | [15]; at 100.0 µM 68% | [2]; [16] -1% | [2]; [17] 27% | [2]; at 50.0 µM -11.3% | [3]; at 1.2 µM -2% | [3]; at 3.7 µM -2% | [3]; at 11.0 µM 1% | [3]; at 33.0 µM 15% | [3]; at 100.0 µM 55%
active: [8]; at 100.0 µM 73%

O=C1NC(c2cccc(OCc3ccccc3)c2)Nc2ccccc21 (centres undefined)
active: [8]; [17] 81% | [8]; at 50.0 µM 84.3% | [9]; [17] 74% | [9]; at 50.0 µM 77.8% | [2]; [17] 71%
inactive: [4]; at 1.2 µM 16% | [4]; at 3.7 µM 20% | [4]; at 11.0 µM 19% | [4]; at 33.0 µM 14% | [4]; at 100.0 µM 6% | [5]; at 1.2 µM -10% | [5]; at 3.7 µM -20% | [5]; at 11.0 µM -22% | [5]; at 33.0 µM -26% | [5]; at 100.0 µM -5% | [6]; at 1.2 µM -3% | [6]; at 3.7 µM 10% | [6]; at 11.0 µM 0% | [6]; at 33.0 µM 6% | [6]; at 100.0 µM 16% | [7]; at 1.2 µM -7% | [7]; at 3.7 µM -19% | [7]; at 11.0 µM -35% | [7]; at 33.0 µM -22% | [7]; at 100.0 µM -51% | [8]; at 1.2 µM 12% | [8]; at 3.7 µM 12% | [8]; [16] 49% | [8]; at 11.0 µM 8% | [8]; at 33.0 µM 6% | [8]; at 100.0 µM -9% | [9]; at 1.2 µM 13% | [9]; at 3.7 µM 11% | [9]; [16] 42% | [9]; at 11.0 µM 6% | [9]; at 33.0 µM 5% | [9]; at 100.0 µM 0% | [10]; at 1.2 µM -6% | [10]; at 3.7 µM -14% | [10]; at 11.0 µM -11% | [10]; at 33.0 µM -19% | [10]; at 100.0 µM -17% | [11]; [16] 5% | [11]; [17] 35% | [11]; at 50.0 µM 63.9% | [12]; at 1.2 µM -4% | [12]; at 3.7 µM -9% | [12]; at 11.0 µM -5% | [12]; at 33.0 µM -7% | [12]; at 100.0 µM 1% | [13]; [16] 35% | [13]; [17] 38% | [13]; at 50.0 µM 32.5% | [14]; at 1.2 µM 6% | [14]; at 3.7 µM 14% | [14]; [16] 20% | [14]; at 11.0 µM 8% | [14]; at 33.0 µM 4% | [14]; [17] 32% | [14]; at 50.0 µM 67.8% | [14]; at 100.0 µM 1% | [1]; at 1.2 µM -5% | [1]; at 3.7 µM -11% | [1]; at 11.0 µM -7% | [1]; at 33.0 µM -14% | [1]; at 100.0 µM 3% | [15]; at 1.2 µM 2% | [15]; at 3.7 µM 0% | [15]; at 11.0 µM -7% | [15]; at 33.0 µM -6% | [15]; at 100.0 µM -14% | [2]; [16] 36% | [2]; at 50.0 µM 65.2% | [3]; at 1.2 µM -6% | [3]; at 3.7 µM -18% | [3]; at 11.0 µM -26% | [3]; at 33.0 µM -21% | [3]; at 100.0 µM -37%
